Among the data in ChEMBL document CHEMBL1961873, “Compounds: GSK PKIS; Assays: Nanosyn kinase panel” (2012) are inhibition values, retold here.

The target of assay [1] is Protein kinase C gamma type (Homo sapiens) (UniProt P05129). Conditions: at 1 µM.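 Further: each value is an averaged percent inhibition of the enzyme.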
Assay [2] has as its target T1, Protein kinase C iota type (Homo sapiens) (UniProt P41743).
T1 sequence (whole entry): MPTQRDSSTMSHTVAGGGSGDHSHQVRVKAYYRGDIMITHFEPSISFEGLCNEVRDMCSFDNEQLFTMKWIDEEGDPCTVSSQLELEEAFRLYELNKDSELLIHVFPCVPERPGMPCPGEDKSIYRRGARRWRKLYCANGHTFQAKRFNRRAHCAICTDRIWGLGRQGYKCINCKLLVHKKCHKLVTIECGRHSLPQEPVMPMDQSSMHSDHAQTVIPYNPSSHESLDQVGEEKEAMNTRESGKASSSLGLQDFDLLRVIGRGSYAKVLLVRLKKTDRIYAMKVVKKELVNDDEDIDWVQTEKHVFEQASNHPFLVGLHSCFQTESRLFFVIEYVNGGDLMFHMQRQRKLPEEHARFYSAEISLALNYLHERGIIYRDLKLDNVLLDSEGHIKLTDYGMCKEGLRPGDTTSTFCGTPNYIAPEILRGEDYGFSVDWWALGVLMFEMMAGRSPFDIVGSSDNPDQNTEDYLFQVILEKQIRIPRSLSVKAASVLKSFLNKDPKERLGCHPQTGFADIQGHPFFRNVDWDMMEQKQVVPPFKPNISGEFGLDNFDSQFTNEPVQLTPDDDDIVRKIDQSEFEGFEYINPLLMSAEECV
Conditions: at 0.1 µM.

Assay [3] addresses T1, Protein kinase C iota type (Homo sapiens). As to conditions: at 1 µM.
The target in assay [4] is Protein kinase C theta type (Homo sapiens) (UniProt Q04759). Conditions: at 0.1 µM.
The target is the same in assay [5]. Conditions: at 1 µM.
The target of assay [6] is Protein kinase C beta type (Homo sapiens) (UniProt P05771). Conditions: at 0.1 µM.
The target is the same in assay [7]. Conditions: at 1 µM.
Assay [8] deals with T2, Serine/threonine-protein kinase D1 (Homo sapiens) (UniProt Q15139).
T2 sequence (whole entry): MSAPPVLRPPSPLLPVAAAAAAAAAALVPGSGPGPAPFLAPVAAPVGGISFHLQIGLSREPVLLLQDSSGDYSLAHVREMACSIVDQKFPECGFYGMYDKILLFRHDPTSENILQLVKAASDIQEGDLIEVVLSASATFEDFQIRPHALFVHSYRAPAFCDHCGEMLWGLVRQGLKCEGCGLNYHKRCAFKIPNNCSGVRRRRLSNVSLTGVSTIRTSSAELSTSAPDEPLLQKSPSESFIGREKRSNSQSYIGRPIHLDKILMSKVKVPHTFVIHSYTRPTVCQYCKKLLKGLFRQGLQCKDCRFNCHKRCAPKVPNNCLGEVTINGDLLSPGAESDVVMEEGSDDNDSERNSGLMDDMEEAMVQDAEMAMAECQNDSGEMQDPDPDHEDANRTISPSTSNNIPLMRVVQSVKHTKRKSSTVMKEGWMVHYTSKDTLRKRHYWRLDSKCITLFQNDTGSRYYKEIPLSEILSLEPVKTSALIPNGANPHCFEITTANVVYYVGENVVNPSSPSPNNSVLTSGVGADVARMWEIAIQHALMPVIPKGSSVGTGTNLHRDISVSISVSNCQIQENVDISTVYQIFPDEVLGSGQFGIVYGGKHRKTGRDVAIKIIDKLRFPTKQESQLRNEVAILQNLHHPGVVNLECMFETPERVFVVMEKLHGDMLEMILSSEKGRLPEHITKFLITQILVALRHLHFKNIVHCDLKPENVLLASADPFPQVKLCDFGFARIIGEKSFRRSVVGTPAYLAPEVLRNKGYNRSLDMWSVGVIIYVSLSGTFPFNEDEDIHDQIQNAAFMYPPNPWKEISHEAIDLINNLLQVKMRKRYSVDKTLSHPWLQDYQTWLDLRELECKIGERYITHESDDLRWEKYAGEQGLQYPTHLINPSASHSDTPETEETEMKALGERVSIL
Conditions: at 0.1 µM.

Assay [9] concerns the target T2, Serine/threonine-protein kinase D1 (Homo sapiens). As to conditions: at 1 µM.
Assay [10] has as its target T3, Serine/threonine-protein kinase D2 (Homo sapiens) (UniProt Q9BZL6).
T3 sequence (whole entry): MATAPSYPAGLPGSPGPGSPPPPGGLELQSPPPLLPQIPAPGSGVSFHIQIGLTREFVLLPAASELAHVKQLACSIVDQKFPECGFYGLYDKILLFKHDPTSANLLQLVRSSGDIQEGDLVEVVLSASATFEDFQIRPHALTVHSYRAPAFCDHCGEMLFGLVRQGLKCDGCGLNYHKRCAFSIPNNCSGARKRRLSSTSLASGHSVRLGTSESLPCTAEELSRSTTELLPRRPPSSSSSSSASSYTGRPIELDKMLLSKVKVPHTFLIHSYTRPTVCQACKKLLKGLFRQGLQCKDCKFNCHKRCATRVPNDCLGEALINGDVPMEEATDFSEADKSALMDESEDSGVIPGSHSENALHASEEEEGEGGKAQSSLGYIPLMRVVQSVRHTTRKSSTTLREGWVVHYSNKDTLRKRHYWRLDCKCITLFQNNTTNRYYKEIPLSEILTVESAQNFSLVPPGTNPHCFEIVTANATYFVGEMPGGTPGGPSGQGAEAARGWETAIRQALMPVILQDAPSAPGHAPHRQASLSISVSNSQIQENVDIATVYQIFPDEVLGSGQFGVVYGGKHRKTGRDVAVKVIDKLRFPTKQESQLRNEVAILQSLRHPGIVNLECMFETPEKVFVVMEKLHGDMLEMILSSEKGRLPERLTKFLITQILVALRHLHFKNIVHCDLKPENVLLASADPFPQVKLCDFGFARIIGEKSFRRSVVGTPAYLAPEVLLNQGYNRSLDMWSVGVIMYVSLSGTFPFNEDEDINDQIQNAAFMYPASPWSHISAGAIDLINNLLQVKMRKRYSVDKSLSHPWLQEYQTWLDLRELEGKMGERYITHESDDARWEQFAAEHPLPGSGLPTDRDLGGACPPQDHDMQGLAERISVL
As to conditions: at 0.1 µM.

Assay [11] addresses T3, Serine/threonine-protein kinase D2 (Homo sapiens). Conditions: at 1 µM.
In assay [12] the target is T4, Serine/threonine-protein kinase D3 (Homo sapiens) (UniProt O94806).
T4 sequence (whole entry): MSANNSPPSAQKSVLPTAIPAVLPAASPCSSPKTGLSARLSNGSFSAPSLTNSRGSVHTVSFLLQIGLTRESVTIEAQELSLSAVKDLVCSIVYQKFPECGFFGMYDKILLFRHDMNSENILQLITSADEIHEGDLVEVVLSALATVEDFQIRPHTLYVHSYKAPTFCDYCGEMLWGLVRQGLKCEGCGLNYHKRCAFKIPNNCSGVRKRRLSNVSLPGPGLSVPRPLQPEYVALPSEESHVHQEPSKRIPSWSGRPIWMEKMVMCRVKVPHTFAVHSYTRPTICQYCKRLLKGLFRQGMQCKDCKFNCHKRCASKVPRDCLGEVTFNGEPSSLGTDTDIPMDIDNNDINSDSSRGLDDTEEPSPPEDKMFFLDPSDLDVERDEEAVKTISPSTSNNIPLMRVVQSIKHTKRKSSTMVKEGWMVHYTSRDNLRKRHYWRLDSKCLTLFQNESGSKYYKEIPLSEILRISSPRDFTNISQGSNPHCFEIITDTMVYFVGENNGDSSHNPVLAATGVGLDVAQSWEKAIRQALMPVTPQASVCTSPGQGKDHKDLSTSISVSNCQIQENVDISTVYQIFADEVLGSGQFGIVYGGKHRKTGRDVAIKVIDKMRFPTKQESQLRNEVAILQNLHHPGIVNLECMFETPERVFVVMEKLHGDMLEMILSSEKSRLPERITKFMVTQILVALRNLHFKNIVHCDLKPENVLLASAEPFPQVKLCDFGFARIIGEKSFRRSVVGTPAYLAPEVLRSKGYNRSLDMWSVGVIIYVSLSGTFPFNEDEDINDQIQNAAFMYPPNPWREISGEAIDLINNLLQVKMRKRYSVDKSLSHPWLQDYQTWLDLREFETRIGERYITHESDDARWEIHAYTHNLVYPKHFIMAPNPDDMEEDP
As to conditions: at 0.1 µM.

Assay [13] has as its target T4, Serine/threonine-protein kinase D3 (Homo sapiens). As to conditions: at 1 µM.
Assay [14] deals with T5, cGMP-dependent protein kinase 1 (Homo sapiens) (UniProt Q13976).
T5 sequence (whole entry): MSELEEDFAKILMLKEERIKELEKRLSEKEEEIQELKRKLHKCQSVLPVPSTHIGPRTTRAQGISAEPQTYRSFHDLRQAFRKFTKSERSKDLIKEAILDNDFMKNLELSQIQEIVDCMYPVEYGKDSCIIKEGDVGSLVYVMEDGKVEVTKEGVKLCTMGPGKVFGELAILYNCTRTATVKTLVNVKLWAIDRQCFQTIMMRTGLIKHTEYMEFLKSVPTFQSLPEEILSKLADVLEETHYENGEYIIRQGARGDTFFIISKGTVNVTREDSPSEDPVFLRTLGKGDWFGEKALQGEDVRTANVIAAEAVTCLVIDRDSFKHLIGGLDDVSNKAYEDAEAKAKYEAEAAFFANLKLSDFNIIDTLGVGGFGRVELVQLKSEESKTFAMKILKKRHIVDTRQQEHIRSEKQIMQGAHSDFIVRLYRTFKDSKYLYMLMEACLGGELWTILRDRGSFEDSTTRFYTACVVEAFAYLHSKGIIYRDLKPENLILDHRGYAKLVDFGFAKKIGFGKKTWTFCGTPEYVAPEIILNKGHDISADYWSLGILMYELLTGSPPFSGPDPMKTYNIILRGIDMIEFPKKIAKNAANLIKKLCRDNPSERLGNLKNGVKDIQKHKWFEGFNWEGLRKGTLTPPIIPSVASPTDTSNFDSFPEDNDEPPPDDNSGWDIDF
Conditions: at 0.1 µM.

The target in assay [15] is T5, cGMP-dependent protein kinase 1 (Homo sapiens). Conditions: at 1 µM.
Assay [16] concerns the target T6, cGMP-dependent protein kinase 2 (Homo sapiens) (UniProt Q13237).
T6 sequence (whole entry): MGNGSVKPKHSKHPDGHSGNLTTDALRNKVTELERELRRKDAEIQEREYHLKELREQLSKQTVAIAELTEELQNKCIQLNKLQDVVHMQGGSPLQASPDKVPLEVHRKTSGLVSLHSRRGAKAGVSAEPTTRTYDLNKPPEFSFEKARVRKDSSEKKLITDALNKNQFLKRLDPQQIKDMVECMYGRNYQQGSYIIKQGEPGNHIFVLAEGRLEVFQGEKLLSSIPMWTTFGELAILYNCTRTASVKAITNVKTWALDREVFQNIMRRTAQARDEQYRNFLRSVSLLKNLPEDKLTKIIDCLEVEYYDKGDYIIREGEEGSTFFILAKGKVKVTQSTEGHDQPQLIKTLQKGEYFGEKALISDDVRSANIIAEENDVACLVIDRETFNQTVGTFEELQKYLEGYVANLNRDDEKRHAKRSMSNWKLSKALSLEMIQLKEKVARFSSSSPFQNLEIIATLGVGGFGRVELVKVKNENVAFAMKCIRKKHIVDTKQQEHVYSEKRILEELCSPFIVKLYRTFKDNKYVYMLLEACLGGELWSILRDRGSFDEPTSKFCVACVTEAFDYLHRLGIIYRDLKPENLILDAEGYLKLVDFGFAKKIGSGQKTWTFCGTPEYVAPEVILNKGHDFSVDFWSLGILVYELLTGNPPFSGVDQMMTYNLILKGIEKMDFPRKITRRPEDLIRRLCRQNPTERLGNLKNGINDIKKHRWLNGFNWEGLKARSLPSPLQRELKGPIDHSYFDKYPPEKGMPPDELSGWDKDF
As to conditions: at 0.1 µM.

Assay [17] has as its target T6, cGMP-dependent protein kinase 2 (Homo sapiens). Conditions: at 1 µM.
For assay [18], the target named is T7, cAMP-dependent protein kinase catalytic subunit PRKX (Homo sapiens) (UniProt P51817).
T7 sequence (whole entry): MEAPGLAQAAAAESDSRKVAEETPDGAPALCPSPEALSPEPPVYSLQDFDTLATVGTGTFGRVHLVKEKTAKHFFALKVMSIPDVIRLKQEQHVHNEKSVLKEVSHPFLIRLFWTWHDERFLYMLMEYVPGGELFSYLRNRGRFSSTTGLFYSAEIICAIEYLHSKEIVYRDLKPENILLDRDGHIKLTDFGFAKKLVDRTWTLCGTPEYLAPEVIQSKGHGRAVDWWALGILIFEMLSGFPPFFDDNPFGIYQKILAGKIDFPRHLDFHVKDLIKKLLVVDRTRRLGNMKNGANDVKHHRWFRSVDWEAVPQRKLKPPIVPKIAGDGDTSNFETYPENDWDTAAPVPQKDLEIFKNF
As to conditions: at 0.1 µM.

In assay [19] the target is T7, cAMP-dependent protein kinase catalytic subunit PRKX (Homo sapiens). Conditions: at 1 µM.
In assay [20] the target is Rho-associated protein kinase 1 (Homo sapiens) (UniProt Q13464). As to conditions: at 0.1 µM.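 Further: values are mean percent inhibition of ROCK1.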

Structures are written as SMILES.

Sequence of Protein kinase C theta type (Homo sapiens) (Q04759 whole entry, looked up): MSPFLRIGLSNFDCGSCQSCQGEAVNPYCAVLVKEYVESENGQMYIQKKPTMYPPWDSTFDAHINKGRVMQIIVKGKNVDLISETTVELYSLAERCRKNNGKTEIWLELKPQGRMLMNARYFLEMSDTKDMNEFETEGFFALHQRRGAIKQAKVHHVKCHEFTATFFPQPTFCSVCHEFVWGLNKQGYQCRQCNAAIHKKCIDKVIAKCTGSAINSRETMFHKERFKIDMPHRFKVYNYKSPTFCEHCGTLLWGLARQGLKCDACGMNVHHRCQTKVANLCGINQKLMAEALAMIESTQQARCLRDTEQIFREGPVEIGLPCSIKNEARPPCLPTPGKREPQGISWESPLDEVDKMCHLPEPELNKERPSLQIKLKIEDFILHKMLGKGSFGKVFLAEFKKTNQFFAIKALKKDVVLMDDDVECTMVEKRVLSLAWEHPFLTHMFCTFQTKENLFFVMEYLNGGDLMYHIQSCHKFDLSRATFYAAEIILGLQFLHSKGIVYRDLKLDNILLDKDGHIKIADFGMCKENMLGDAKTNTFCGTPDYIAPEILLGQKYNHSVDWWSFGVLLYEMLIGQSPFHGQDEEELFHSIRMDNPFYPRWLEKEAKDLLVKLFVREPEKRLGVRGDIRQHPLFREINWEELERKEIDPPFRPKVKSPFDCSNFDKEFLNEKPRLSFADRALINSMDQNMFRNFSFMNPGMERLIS
Sequence of Protein kinase C beta type (Homo sapiens) (P05771 2-671 limits assumed): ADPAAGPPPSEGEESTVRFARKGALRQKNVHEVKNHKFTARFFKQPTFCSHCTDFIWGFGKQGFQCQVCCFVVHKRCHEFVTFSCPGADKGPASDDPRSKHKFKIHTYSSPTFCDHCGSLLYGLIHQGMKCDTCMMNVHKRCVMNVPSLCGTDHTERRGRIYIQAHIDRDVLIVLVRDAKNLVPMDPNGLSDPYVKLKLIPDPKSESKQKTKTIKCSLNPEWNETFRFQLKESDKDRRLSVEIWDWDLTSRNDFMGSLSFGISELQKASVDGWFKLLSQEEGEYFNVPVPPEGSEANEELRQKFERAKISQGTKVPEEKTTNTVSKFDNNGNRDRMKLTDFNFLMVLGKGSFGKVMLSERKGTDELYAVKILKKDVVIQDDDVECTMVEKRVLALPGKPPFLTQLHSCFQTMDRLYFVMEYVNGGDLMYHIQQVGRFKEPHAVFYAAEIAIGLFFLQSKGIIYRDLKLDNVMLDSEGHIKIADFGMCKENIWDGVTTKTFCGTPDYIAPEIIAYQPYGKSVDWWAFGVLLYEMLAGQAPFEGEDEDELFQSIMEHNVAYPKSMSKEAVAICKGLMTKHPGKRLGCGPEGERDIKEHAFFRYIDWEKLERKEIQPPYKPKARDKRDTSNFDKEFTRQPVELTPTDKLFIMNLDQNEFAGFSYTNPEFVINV
Sequence of Rho-associated protein kinase 1 (Homo sapiens) (Q13464 2-1354 limits assumed): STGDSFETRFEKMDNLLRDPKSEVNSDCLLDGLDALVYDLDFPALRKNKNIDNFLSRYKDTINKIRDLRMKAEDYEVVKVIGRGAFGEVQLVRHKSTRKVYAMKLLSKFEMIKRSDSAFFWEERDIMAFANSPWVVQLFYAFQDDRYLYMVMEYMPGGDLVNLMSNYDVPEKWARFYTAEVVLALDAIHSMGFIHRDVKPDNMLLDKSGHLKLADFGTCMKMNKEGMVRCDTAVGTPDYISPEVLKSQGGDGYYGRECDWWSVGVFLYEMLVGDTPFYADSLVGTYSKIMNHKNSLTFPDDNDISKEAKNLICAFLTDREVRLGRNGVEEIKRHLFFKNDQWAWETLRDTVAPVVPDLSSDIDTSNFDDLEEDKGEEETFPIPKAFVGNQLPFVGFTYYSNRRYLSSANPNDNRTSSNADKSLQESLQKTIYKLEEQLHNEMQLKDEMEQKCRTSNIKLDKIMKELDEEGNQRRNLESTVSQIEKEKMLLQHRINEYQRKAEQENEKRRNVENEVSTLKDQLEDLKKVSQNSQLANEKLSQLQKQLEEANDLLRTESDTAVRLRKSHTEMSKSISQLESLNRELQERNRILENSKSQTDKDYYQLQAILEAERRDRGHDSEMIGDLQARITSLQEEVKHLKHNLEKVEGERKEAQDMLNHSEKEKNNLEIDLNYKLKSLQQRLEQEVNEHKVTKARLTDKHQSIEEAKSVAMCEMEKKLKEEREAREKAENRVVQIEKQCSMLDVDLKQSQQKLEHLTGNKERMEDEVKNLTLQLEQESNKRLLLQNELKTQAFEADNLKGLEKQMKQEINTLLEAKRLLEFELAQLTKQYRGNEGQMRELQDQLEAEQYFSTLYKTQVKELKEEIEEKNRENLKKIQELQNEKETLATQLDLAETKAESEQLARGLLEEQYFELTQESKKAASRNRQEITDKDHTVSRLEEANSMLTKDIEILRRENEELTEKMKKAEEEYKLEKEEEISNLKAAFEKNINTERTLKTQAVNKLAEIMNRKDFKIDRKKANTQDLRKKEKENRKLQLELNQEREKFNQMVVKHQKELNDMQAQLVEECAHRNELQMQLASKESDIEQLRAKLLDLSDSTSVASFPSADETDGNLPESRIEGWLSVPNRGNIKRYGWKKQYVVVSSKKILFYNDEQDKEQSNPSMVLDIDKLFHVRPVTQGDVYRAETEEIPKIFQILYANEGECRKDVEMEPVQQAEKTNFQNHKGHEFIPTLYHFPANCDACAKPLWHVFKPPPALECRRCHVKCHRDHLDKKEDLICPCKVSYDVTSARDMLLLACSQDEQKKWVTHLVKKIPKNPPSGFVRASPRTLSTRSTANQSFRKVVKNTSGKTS

Usually inhibition stands for the relative decrease from the control value, in per cent. For `C[C@@H](Oc1cc(-n2cnc3ccc(OCC4CCN(C)CC4)cc32)sc1C(N)=O)c1ccccc1Cl`, the inhibition came to 6.3% in assay [1]; 1.84% in assay [2]; 2.7% in [3]; 4.47% in [4]; 15.3% in assay [5]; 3.47% in assay [6]. Also, the inhibition in [7] came to 11.6%; in assay [8], 6.16%; in [9], 12%; in [10] it was 7.73%; in assay [11], 12.1%; in assay [12], 5.81%. The inhibition in assay [13] was determined as 12%; in [14], 3.88%; in [15] it was 7.13%; in [16] it was 3.5%; in [17], 7.56%; in assay [18], 1.81%. In addition, the inhibition was -4.06% in assay [19] and 2.64% in assay [20].

Take `COc1cc2ncn(-c3cc(OCc4cccs4)c(C(N)=O)s3)c2cc1OC`: the inhibition was 6.19% in assay [1]; 2.66% in assay [2]; 0.01% in assay [3]; 1.98% in assay [4]; 6.01% in assay [5]; 2.61% in assay [6]. Also, the inhibition in assay [7] was 4.99%; in assay [8], -0.16%; in assay [9] it was -1.53%; in assay [10], -1.61%; in assay [11], -0.96%; in assay [12], -1.14%. The inhibition is -2.04% in assay [13]; 3.61% in [14]; 7.44% in assay [15]; 3.73% in assay [16]; 6.83% in assay [17]; 3.18% in [18]. The inhibition is -3.65% in assay [19] and 2.39% in assay [20].
